Laboratory results taken from the supplement of paper PMC10338343.
± gives the standard deviation.

These sequences were tested on MILI (PIWIL2) piRISC loaded with L1MC piRNA (26 nt) (assay: pre-steady-state target cleavage rate (min^-1); guide: L1MC piRNA 5'p-UAACUAAAUACUAUGCAAGCUGUAGG; MIWI and MILI are mouse PIWI proteins and EfPiwi is from a freshwater sponge; tags in brackets are library labels; higher = faster piRNA-guided slicing of the target). Details: auxiliary factor: 500 nM mouse GTSF1.
In short: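 The pre-steady-state cleavage rate was obtained by Cleave-'n-Seq with a burst-and-steady-state fit. A transcribed, DNA-blocked target RNA library (0.1 nM) was mixed with 1 nM active affinity-purified piRISC carrying one synthetic guide, with or without 500 nM GTSF1 partner protein, in HEPES–potassium acetate buffer at 33 °C for 0–8 or 0–960 min. Uncleaved targets were sequenced and normalised to depth and to weakly complementary targets, with three trials pooled and k3 capped at 0.0001 min^-1.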

| Sequence | pre-steady-state target cleavage rate |
| --- | --- |
| UCCUGGAACAGCUUGCUAAGUAUUUAGUAA | 0.0296 ± 0.01 |
| UCCUGGUACUGCUUGCAUAGUAUUAAGUUA | 0.15 ± 0.035 |
| UCCUGGAUGUCCUUGACAUAGUAUUUAGUUA | 0.0214 ± 0.0096 |
| UCCUCCUACACCUUGCAUAGUAUUUUCAAA | 0.0721 ± 0.021 |
| UCCUGGAACAGCUUGCAUAGUAUAAAGUUA | 0.196 ± 0.029 |
| UCCUGGAUGAGCUUGCAUAGUAUUAUGUUA | 0.172 ± 0.036 |
| UCCUGGAUGUCGAACGAUAGUAUUUUAGUUA | < 0.0001 |
| UCCUGGAUGUGCUUGCAUACUAUUUAGUAA | 0.00943 ± 0.0038 |
| UCCUGGAUGUGCUUGCAUAGUAUUUGUUA | 0.0295 ± 0.011 |
| UCCUGGAUGAGCUUGCAUAGUAUUAGUUA | 0.0846 ± 0.015 |
| UCCUGGAUCAGCUUGCAUAGUAUAUUCAAA | 0.0428 ± 0.01 |
| UCCUGGAUCAGCUUGCAUAUAUUUAGUUA | 0.0263 ± 0.0067 |
| UCCUGGAUGUGCUUGCAUAGAAUUAAGUUA | 0.00431 ± 0.003 |
| UCCUGGUACAGCUUGCAUAGUAUUAUCUUA | 0.0311 ± 0.014 |
| UCCUGGAUGAGCUUGCAUACUAUUUUGUUA | 0.0073 ± 0.005 |
| UCCUGCUACAGCUUGCAUAGUUUUUACAAA | 0.0689 ± 0.019 |
| UCCUCCUACAGCUUGCAUACUAAUUAGUUA | 0.0267 ± 0.0069 |

| Sequence | pre-steady-state target cleavage rate |
| --- | --- |
| UCCUGGAUGUCCUUGCAUAGUUUUUUGUUA | 0.00821 ± 0.0052 |
| UCCUGGAUGUGCUUGCAUAGUUAAUAGUUA | 0.00482 ± 0.0042 |
| UCCUGGAUCAGCUUGCAUACUAUUUUGUUA | 0.0178 ± 0.0061 |
| UCCUGGAUGACCUUGCAUAGUUUUUAGUUA | 0.0191 ± 0.0076 |
| UCCUGGAACUCCUUGCAUAGUAUUUUCAAA | 0.0315 ± 0.0074 |
| UCCUGGUACACCUUGCAUAGUAUUUUGUUA | 0.201 ± 0.054 |
| UCCUGGAUCAGCUUCGAUAGUAUUUAGUAA | 0.158 ± 0.016 |
| UCCUGGAUGAGCAAGCAUAGUAUUUAGAAA | 0.0674 ± 0.015 |
| UCCUGGAUGAGCUUGGAUACUAUUUAGUUA | 0.00767 ± 0.0035 |
| UCCUGGAUGUCGUUGCAUAGUAUUUUCUUA | 0.00558 ± 0.0035 |
| UCCUGGAUGAGCUUGCUAAGUAUUUAGUAA | 0.0109 ± 0.0046 |
| UCCUGGAUGUCGAUGCAGAGUAUUUAGUUA | 0.00473 ± 0.0028 |
| UCCUGGAACAGCUUGCAUAGUAUUUAGAAA | 0.0838 ± 0.015 |
| UCCUGGAUCAGGUUGCAUAGUAUUUACAAA | 0.0312 ± 0.011 |
| UCCUGCUACAGCUUGCUAAGUAUUUAGUAA | 0.0923 ± 0.022 |
| UCCUGGAUCAGCUAGCAUAGUAUUUUCAAA | 0.0498 ± 0.013 |
| UCCUGGAUGAGCUUGCAUAGUAUUAUCAAA | 0.00461 ± 0.0034 |

Same assay, conditions: auxiliary factor: none (no GTSF1)

| Sequence | pre-steady-state target cleavage rate |
| --- | --- |
| UCCUGGAUGAGCUUGCUAUCAUAAAUCAAA [g15:g21:cont:t1A] | < 0.0001 |
| UCCUGGAUGUCGUUGCAUAGUUAUUAGUUA | 0.00364 ± 0.0031 |
| UCCUGGAUGUCGAAGCAUAGUAUUAUCUUA | < 0.0001 |
| UCCUGGAUGUCGAUGCAUAGUUAAUAGUUA | 0.00272 ± 0.0027 |
| UCCUGGAUGUCGAACGAUAGUAUAUUAGUUA | < 0.0001 |
| UCCUGGAUGUCGAACCAUAGUAUUUAGUGUA | < 0.0001 |
